Records with an inconclusive call do not appear. Calls of active or inactive are those of the source. Calls come from the whole dose curve; as a rule, active = well fitted curve in the direction sought with a large enough effect; inconclusive = small, poorly fitted or top-dose-only effect, or another doubt; inactive = no such curve, though single readings can be large; an effect the other way counts as inactive or inconclusive.
How the values were obtained:
[1] = target: Glutathione peroxidase 1 (Homo sapiens) (UniProt P07203); assay: Primary qHTS Assay for Inhibitors of Recombinant Selenoprotein Glutathione Peroxidase 1 (GPX1) (AID 1845191); note: nearly all actives have a fitted effect of over 65% in size
Chain of Glutathione peroxidase 1 (Homo sapiens) (P07203 whole entry, looked up): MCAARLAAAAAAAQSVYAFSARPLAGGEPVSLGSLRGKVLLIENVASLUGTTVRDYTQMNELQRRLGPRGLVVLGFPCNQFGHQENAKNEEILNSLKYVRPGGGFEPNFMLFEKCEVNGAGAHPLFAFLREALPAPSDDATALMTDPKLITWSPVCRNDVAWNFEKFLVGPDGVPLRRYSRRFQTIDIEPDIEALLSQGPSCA
In short: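 10 nM GPX1 + cpd, 30 min RT; start w/ 1 mM GSH, 0.5 mM cumene hydroperoxide, 0.5 mM NADPH, 100 nM GR, 0.01% BSA; buffer 50 mM Tris-HCl pH 7.5, 2 mM EDTA, 150 mM NaCl; Fl 340/450, 0 & 15 min.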

[2] = target: Phospholipid hydroperoxide glutathione peroxidase GPX4 (Homo sapiens) (UniProt P36969); assay: Primary qHTS Assay for Inhibitors of Recombinant Selenoprotein Glutathione Peroxidase 4 (GPX4) (AID 1845192); note: nearly all actives have a fitted effect of over 65% in size
Chain of Phospholipid hydroperoxide glutathione peroxidase GPX4 (Homo sapiens) (P36969 whole entry, looked up): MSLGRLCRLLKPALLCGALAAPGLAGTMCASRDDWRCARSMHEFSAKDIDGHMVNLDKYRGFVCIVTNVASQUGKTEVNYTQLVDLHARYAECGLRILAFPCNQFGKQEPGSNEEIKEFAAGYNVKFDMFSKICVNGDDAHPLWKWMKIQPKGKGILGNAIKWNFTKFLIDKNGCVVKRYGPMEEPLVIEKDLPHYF
In short: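 NADPH consumption, followed by fluorescence at 340/450 nm between 0 and 15 min, reports GPX4 activity via coupled glutathione reductase (100 nM). Enzyme 200 nM was pre-exposed to compound 30 min; 0.5 mM cumene hydroperoxide and 1 mM GSH served as substrates.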

[3] = target: Luciferin 4-monooxygenase (Photinus pyralis) (UniProt P08659); assay: Primary firefly luciferase (FLuc) qHTS assay for identification of artifact compounds. (AID 1845220); note: nearly all actives have a fitted effect of over 60% in size
In short: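 Compounds sat 15 min at room temperature with 10 uM luciferin and 10 uM ATP (pH 7.6 Tris acetate). Firefly luciferase (10 nM final) was then added, and luminescence was read 5 min later. Data normalized to no-enzyme and DMSO controls were Hill-fitted.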

[4] = system: Nanoluciferase (engineered Oplophorus gracilirostris luciferase); assay: Primary Nanoluciferase (NLuc) qHTS assay for identification of artifact compounds. (AID 1845222)
In short: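 Luminescence from secreted NLuc (filtered, 1:55-diluted S16 cell medium) read 5 min after Nano-Glo substrate; compounds preincubated 15 min, RT. Hill fits of inhibition normalized to DMSO and no-enzyme.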

[5] = Quantitative High-Throughput drug screen in 47 multiple myeloma cell lines against the NCATS MIPE library collection: FR4_PLB cell viability assay (AID 1918924; note: nearly all actives have a fitted effect of over 35% in size; note: potency is the fitted concentration of half-maximal effect)
In short: (§1)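 Luminescent ATP measurement with CellTiter-Glo gives viability, scaled between DMSO-only wells (100%) and media-only wells (0%). Cells, 500 per well, faced library compounds for 48 hours at 37C.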

[6] = Quantitative High-Throughput drug screen in 47 multiple myeloma cell lines against the NCATS MIPE library collection: Delta47_JCRB cell viability assay (AID 1918925; note: potency is the fitted concentration of half-maximal effect; nearly all actives have a fitted effect of over 45% in size)
In short: (§2)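 Relative luminescence from CellTiter-Glo served as the viability signal, referenced to DMSO-treated (100%) and cell-free medium (0%) controls. Treatment lasted 48 hours at 37C with 500 cells per well.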

[7] = Quantitative High-Throughput drug screen in 47 multiple myeloma cell lines against the NCATS MIPE library collection: EJM_DSMZ cell viability assay (AID 1918926; note: nearly all actives have a fitted effect of over 30% in size; note: potency is the fitted concentration of half-maximal effect)
In short: as §2

[8] = Quantitative High-Throughput drug screen in 47 multiple myeloma cell lines against the NCATS MIPE library collection: ARP1_JJKsccF8 cell viability assay (AID 1918928; note: potency is the fitted concentration of half-maximal effect; nearly all actives have a fitted effect of over 40% in size)
In short: (§3)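 ATP readout (CellTiter-Glo), 48 h drug incubation, 37 °C/5% CO2, 500 cells per well; normalisation to DMSO (100%) and media-only (0%) controls.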

[9] = Quantitative High-Throughput drug screen in 47 multiple myeloma cell lines against the NCATS MIPE library collection: Karpas417_ECACC cell viability assay (AID 1918961); conditions: Karpas417 myeloma viability, CellTiter-Glo ATP luminescence, 48 h; viability (% of DMSO): at 45.8 µM (top of the series); note: potency is the fitted concentration of half-maximal effect
In short: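 Steps: seed 500 cells per well; pin-transfer MIPE 4.0 library; incubate 48 h at 37C, 5% CO2, humidified; add CellTiter-Glo, 5 min room temperature; read luminescence.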

[10] = Quantitative High-Throughput drug screen in 47 multiple myeloma cell lines against the NCATS MIPE library collection: JIM3_ECACC cell viability assay (AID 1918963; note: nearly all actives have a fitted effect of over 35% in size; note: potency is the fitted concentration of half-maximal effect)
In short: as §1

[11] = Primary fluorescence-based thiol-reactive (MSTI) qHTS assay for identification of artifact compounds. (AID 1845221);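 note: thiol-reactive compounds lower the probe fluorescence signal; nearly all actives have a fitted effect of over 65% in size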
In short: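 MSTI probe at 4 uM final in 2% DMSO/PBS pH 7.4; compounds, 1 h at room temperature in dark. Fluorescence Ex/Em 525/598 nm, normalised to Acetyl-MSTI and MSTI, fitted to 4-parameter Hill.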

[12] = Quantitative High-Throughput drug screen in 47 multiple myeloma cell lines against the NCATS MIPE library collection: AMO1_DSMZ cell viability assay (AID 1918927; note: nearly all actives have a fitted effect of over 30% in size; note: potency is the fitted concentration of half-maximal effect)
In short: as §2

[13] = Quantitative High-Throughput drug screen in 47 multiple myeloma cell lines against the NCATS MIPE library collection: ARD_JJKsccE7 cell viability assay (AID 1918929; note: potency is the fitted concentration of half-maximal effect)
In short: as §2

[14] = Quantitative High-Throughput drug screen in 47 multiple myeloma cell lines against the NCATS MIPE library collection: Karpas620_DSMZ cell viability assay (AID 1918959); note: nearly all actives have a fitted effect of over 30% in size; note: potency is the fitted concentration of half-maximal effect
In short: as §1

[15] = Quantitative High-Throughput drug screen in 47 multiple myeloma cell lines against the NCATS MIPE library collection: KHM11_PLB cell viability assay (AID 1918962); note: nearly all actives have a fitted effect of over 35% in size; note: potency is the fitted concentration of half-maximal effect
In short: as §1

[16] = Quantitative High-Throughput drug screen in 47 multiple myeloma cell lines against the NCATS MIPE library collection: JIM1_ECACC cell viability assay (AID 1918964; note: potency is the fitted concentration of half-maximal effect)
In short: as §2

[17] = Quantitative High-Throughput drug screen in 47 multiple myeloma cell lines against the NCATS MIPE library collection: KMM1_JCRB cell viability assay (AID 1918960); note: nearly all actives have a fitted effect of over 30% in size; note: potency is the fitted concentration of half-maximal effect
In short: as §3

[18] = target: Nuclear receptor subfamily 1 group I member 3 (Homo sapiens) (UniProt Q14994); assay: Primary qHTS for agonist of constitutive androstane receptor (CAR) against the NCATS DSHEA and TCM libraries (AID 1794839);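 note: HepG2 cells expressing human CAR with a CYP2B6 reporter plus PK11195 antagonist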
Chain of Nuclear receptor subfamily 1 group I member 3 (Homo sapiens) (Q14994 whole entry, looked up): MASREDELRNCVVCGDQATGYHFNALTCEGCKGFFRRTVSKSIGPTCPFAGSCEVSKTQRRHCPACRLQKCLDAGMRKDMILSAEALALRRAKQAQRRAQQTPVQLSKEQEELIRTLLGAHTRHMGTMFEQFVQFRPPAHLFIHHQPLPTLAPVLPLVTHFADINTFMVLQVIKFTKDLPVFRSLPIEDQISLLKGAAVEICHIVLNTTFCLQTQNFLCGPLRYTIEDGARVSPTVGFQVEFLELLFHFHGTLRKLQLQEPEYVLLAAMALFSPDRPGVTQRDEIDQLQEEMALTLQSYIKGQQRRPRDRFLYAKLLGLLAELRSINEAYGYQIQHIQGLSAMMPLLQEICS
In short: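 Luminescence from ONE-Glo luciferase was the agonist read-out in HepG2-CYP2B6-hCAR cells exposed 24 h to test substances. Wells also held the CAR antagonist PK11195 at 0.75 µM final. Viability was by CellTiter-Fluor fluorescence.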

[19] = HepG2 viability counterscreen (readout 2: ATP content) against the NCATS DSHEA and TCM libraries (AID 1794840)
In short: (§4)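 1,000 HepG2 cells/well, 4 h attach; compounds ~24 h, 37C/5% CO2. Readout 1: GF-AFC 25 uM final, 30 min, fluorescence 380/510 nm. Readout 2: CellTiter-Glo, 30 min RT, luminescence.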

[20] = HepG2 viability counterscreen (readout 1: protease activity) against the NCATS DSHEA and TCM libraries (AID 1794841);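 note: cells exposed to compounds for about 24 h before the protease read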
In short: as §4

Measured: Potency

CN1CCc2c(c3ccccc3n2Cc2ccc(C(=O)NO)cc2)C1
inactive: [1] | [2] | [3] | [4]
active: [5] 18.7 µM | [6] 18.7 µM | [7] 18.7 µM | [8] 18.7 µM | [9] 20.9 µM | [10] 23.5 µM

CCc1nc(-c2cccc(C)c2)c(-c2ccnc(NC(=O)c3ccccc3)c2)s1
active: [5] 18.7 µM | [7] 16.6 µM | [12] 18.7 µM | [13] 20.9 µM | [14] 3.32 µM | [15] 0.935 µM | [16] 9.35 µM
inactive: [1] | [2] | [3] | [11] | [4]

Cc1cncc2cccc(S(=O)(=O)N3CCCN(C(=O)CN)C[C@@H]3C)c12
inactive: [1] | [2] | [3] | [11] | [4] | [17] | [10]
active: [6] 23.5 µM | [7] 23.5 µM | [12] 10.5 µM | [13] 16.6 µM

C[C@@]12C[C@@]3(O)O[C@@H](O1)[C@]1(COC(=O)c4ccccc4)[C@@H]3C[C@@]12O[C@@H]1O[C@H](CO)[C@@H](O)[C@H](O)[C@@H]1O
not listed: [1] | [2] | [3] | [4] | [6] | [8] | [9] | [11]
inactive: all other assays above

COc1ccc(C(C)=O)c(O)c1
active: [9] 0.418 µM
not listed: [1] | [2] | [3] | [4] | [6] | [8] | [11] | [15]
inactive: all other assays above

CCc1ccc(C(=O)Nc2cc(CN3CCN(C)CC3)cc(C(F)(F)F)c2)cc1C#Cc1cnc2ccnn2c1
active: [5] 11.8 µM | [7] 16.6 µM | [12] 4.69 µM | [8] 5.9 µM | [13] 8.33 µM | [14] 5.26 µM | [17] 6.62 µM | [15] 9.35 µM | [10] 7.43 µM
inactive: [1] | [2] | [3] | [11] | [4]

CC1=C(C(=O)Nc2cc3cn[nH]c3cc2F)C(c2ccc(Cl)cc2F)N=C(c2ccnc(Cl)c2)N1 (configuration not stated)
active: [6] 11.8 µM | [12] 14.8 µM | [13] 20.9 µM | [14] 18.7 µM | [17] 20.9 µM | [16] 16.6 µM
inactive: [1] | [2] | [3] | [11] | [15]
